This note sets out measurements from PubChem BioAssay (NCATS).

Experiment [1] relates to Zika virus NS2B-NS3 protease (unlinked complex). The experiment in a line: Primary screen GU Rhodamine qHTS for Zika virus inhibitors: Unlinked NS2B-NS3 protease assay (AID 1347159). Further: nearly all actives have a fitted effect of over 60% in size. Further: potency means the concentration at half of the fitted maximal effect. A digest of the protocol:
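Unlinked NS2B/NS3, 25 nM; Rhod110 peptide, 1.5 microM; compounds, up to 114 microM. Reaction run 15 min at RT in 10 mM Tris-HCl pH 8.0, 0.01% Tween 20; kinetic fluorescence change fitted with a 4-parameter Hill model.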

The subject of experiment [2] is Zika virus NS2B-NS3 protease (linked construct). The experiment in a line: Primary screen NINDS Rhodamine qHTS for Zika virus inhibitors (AID 1347160). Further: nearly all actives have a fitted effect of over 55% in size. The procedure, abridged: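 Single-chain NS2B-NS3 protease, 25 nM, pH 8.0; compounds preincubated 15 min. Activity: Rhodamine110 release from 1.5 microM substrate over 15 min, room temperature, data fitted to 4-parameter Hill.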

Results filed as inconclusive are left out. A call without a number means that no potency is given here. A number with no mark means an inactive call. Activity calls are given as the source filed them. The call rests on the fitted dose curve; in most records, active means well fitted inhibition curve with a large enough effect; inconclusive means small, poorly fitted or top-dose-only effect; inactive means no such curve, though single readings can be large or run the other way. Where a SMILES comes first, the peptide text is derived from it. [ ]: non-standard residue; d: D form. ξ: configuration not given here. ξLac(3-iPr) = CC(C)CC(O)C(=O)O; NMeV = CN[CH](C(=O)O)C(C)C; βAla = NCCC(=O)O

On to `CN(C)C(=O)NC1CCC(CCN2CCN(c3cccc(Cl)c3Cl)CC2)CC1` (stereo not drawn), for which the activity change, negative = inhibition in experiment [1] was 13.9% [at 19.1 µM]. Further, the outcome in experiment [2] was “inactive [at 10.7 µM]”.
In the case of `CC(=O)C=C=C1C(C)(C)CC(O[C@@H]2O[C@H](CO)[C@@H](O)[C@H](O)[C@H]2O)CC1(C)O` (stereo partly drawn), the Potency result in experiment [1] and in experiment [2] was “inactive” throughout.
On to `O=C(NCc1ccc(S(=O)(=O)c2cc(F)cc(F)c2)cc1)c1ccc2nccn2c1`, for which the Potency entry in experiment [1] and in experiment [2] was “inactive” each time.
`COc1cc2c(cc1OC)-c1[nH]nc(Nc3cccc(F)c3)c1C2`: the Potency result in experiment [1] and in experiment [2] was “inactive” in each case.
Take `COc1cc2c(cc1O)CC[C@H]1[C@@H]2CC[C@]2(C)[C@H](O)CC[C@@H]12`: the Potency entry in experiment [1] and in experiment [2] was “inactive” each time.
On to `COc1ccc(-c2c(-c3cc(C(=O)O)ccn3)ncn2C)cc1`, for which the Potency entry in experiment [1] and in experiment [2] was “inactive” each time.
Turning to `O=C(NCc1cccc(O)c1)c1cc2cc(F)ccc2[nH]1`, the Potency result in experiment [1] and in experiment [2] was “inactive” in each case.
As for `Cc1cc(C)c2c(N)c(C(=O)NCc3ccc(Cl)cc3)sc2n1`, the Potency entry in experiment [1] and in experiment [2] was “inactive” in each case.
`Cc1cc2c(F)c(Oc3ncnn4cc(OCC(C)O)c(C)c34)ccc2[nH]1` (stereo not drawn): the Potency entry in experiment [1] and in experiment [2] was “inactive” each time.
For the molecule `CC1(C)CC(=O)C2=C(C1)NC(=S)NC2c1cccc(O)c1` (stereo not drawn), the Potency entry in experiment [1] and in experiment [2] was “inactive” each time.
Turning to `C[C@@H]1O[C@@H](O[C@H]2[C@H](OC(=O)[C@]34CCC(C)(C)C[C@H]3C3=CCC5[C@@]6(C)C[C@H](O)[C@H](O[C@@H]7O[C@H](CO)[C@@H](O)[C@H](O)[C@H]7O)[C@@](C)(CO)C6[C@H](O)C[C@@]5(C)[C@]3(C)C[C@H]4O)OC[C@H](O)[C@@H]2O)[C@H](O)[C@H](O)[C@H]1O[C@@H]1OC[C@@H](O)[C@H](O[C@H]2OC[C@](O)(CO)[C@H]2O)[C@H]1O` (stereo partly drawn), the activity change, negative = inhibition was 7.01% [at 19.1 µM] in experiment [1] and 18.3% [at 10.7 µM] in experiment [2].
As to `c1ccc(-c2ncc(CN3CCN(c4ncccn4)CC3)[nH]2)cc1`, the Potency result in experiment [1] and in experiment [2] was “inactive” each time.
`CCO[C@@H]1OC(=O)C[C@@H]1NC(=O)[C@@H]1CCCN1C(=O)[C@@H](NC(=O)c1ccc(N)c(Cl)c1)C(C)(C)C`: the Potency entry in experiment [1] and in experiment [2] was “inactive” throughout.
As to `C/C(=C\CCC(C)CCO)C(=O)O[C@@H]1[C@@H](O)[C@H](OC2OC=C(C(=O)O)C3CCC(C)(O)C23)O[C@H](CO)[C@H]1O` (stereo partly drawn), the Potency in experiment [1] was 35.5 µM (active). The Potency entry in experiment [2] was “inactive”.
For `CN[C@H](C(=O)N[C@H](C(=O)N(C)[C@H](/C=C(\C)C(=O)O)C(C)C)C(C)(C)C)C(C)(C)c1ccccc1` the same measures were “inactive” and “inactive”.
For `CN1C2CCC1CC(OC(=O)[C@H](CO)c1ccccc1)C2` (stereo partly drawn), in that order: “inactive” and “inactive”.
For `CC(C)=CCC/C(C)=C/CO[C@@H]1O[C@H](CO)[C@@H](O)[C@H](O)[C@H]1O`, in that order: “inactive” and “inactive”.
Take `Cc1oc2ccccc2c1CNC(=O)NCc1cccs1`: the Potency result in experiment [1] and in experiment [2] was “inactive” in each case.
With `C[C@H]1CC[C@@]2(OC1)O[C@H]1CC3C4CC[C@H]5C[C@@H](O)[C@H](O)C[C@]5(C)C4=CC(=O)[C@]3(C)[C@H]1[C@@H]2C` (stereo partly drawn), the Potency entry in experiment [1] and in experiment [2] was “inactive” throughout.
On to `CC1OC(OC2C(OC3C(O[C@H]4CC[C@@]5(C)C(CC[C@]6(C)C5C(=O)C=C5C7CC(C)(C)CC(O)[C@]7(C)CC[C@]56C)C4(C)C)OC(C(=O)O)C(O)C3O)OCC(O)C2O)C(O)C(O)C1O` (stereo partly drawn), for which the Potency entry in experiment [1] and in experiment [2] was “inactive” throughout.
With `C[C@]12C=C[C@@]3(CCC4[C@](C)(CO)CCC[C@@]4(C)C3CC1)C2` (stereo partly drawn), the Potency in experiment [1] was 22.4 µM (active). Further, the Potency result in experiment [2] was “inactive”.
For `CC(C)O[C@@H]1O[C@H](CO)[C@@H](O)[C@H](O)[C@H]1O`, in that order: “inactive” and “inactive”.
For `CC(C)(F)C[C@@H](N[C@@H](c1ccc(-c2ccc(S(C)(=O)=O)cc2)cc1)C(F)(F)F)C(=O)NC1(C#N)CC1` the same measures were “inactive” and “inactive”.
On to `O=C(Nc1ccccc1-c1cn2c(CN3CCNCC3)csc2n1)c1ccc2ccccc2n1`, for which the Potency entry in experiment [1] and in experiment [2] was “inactive” throughout.
`O=C(O)CCCCCC[C@H]1C(=O)NC(=O)N1CC[C@@H](O)C1CCCCC1`: the Potency result in experiment [1] and in experiment [2] was “inactive” in each case.
For `O=C(c1cc2c(cc1F)OC(c1ccc(F)cc1)(c1ccc(Cl)cc1Cl)O2)N1CCOCC1` (stereo not drawn), the Potency result in experiment [1] and in experiment [2] was “inactive” each time.
As for `COC(=O)C[C@H]1C(C)(C)[C@H](OC(C)=O)C2CC3=C4CC(=O)O[C@@H](c5ccoc5)[C@]4(C)CCC3[C@@]1(C)C2=O` (stereo partly drawn), the Potency entry in experiment [1] and in experiment [2] was “inactive” in each case.
As for `COC(=O)CC(C)(O)CC(=O)OCc1ccc(O[C@@H]2O[C@H](CO)[C@@H](O)[C@H](O)[C@H]2O)cc1` (stereo partly drawn), the Potency result in experiment [1] and in experiment [2] was “inactive” in each case.
As for `CCC(C)C(=O)OC1CC(O)C23C4OCC5(C(O)CC2C1(C)C(O)O4)C3C(=O)CC1(C)C(c2ccoc2)CC2OC215` (stereo not drawn), the Potency entry in experiment [1] and in experiment [2] was “inactive” throughout.
As to `Cc1c(NC(=O)c2cc(C(N)=O)nc3cc(F)ccc23)c(C(F)(F)F)nn1Cc1ccc(C#N)cc1`, the Potency entry in experiment [1] and in experiment [2] was “inactive” in each case.
As for `C=C(C)C1CC[C@]2(C(=O)O)CC[C@]3(C(=O)O)[C@H](CCC4[C@@]5(C)CC[C@H](O)C(C)(C)C5CC[C@]43C)C12` (stereo partly drawn), the Potency entry in experiment [1] and in experiment [2] was “inactive” in each case.
As to `CC1C(=O)OCC2=CCN3CCC(OC(=O)C(C)(O)C1(C)O)C23` (stereo not drawn), the Potency result in experiment [1] and in experiment [2] was “inactive” each time.
Turning to `C[C@H](N)C(=O)N[C@@H](Cc1ccc(O)cc1)C(=O)N1CCC[C@H]1C(=O)NCC(=O)N[C@@H](CCCCN)C(=O)N[C@@H](Cc1ccccc1)C(N)=O`, the activity change, negative = inhibition is 124% [at 19.1 µM] in experiment [1] and 9.61% [at 10.7 µM] in experiment [2].
As for `COc1cc2c(cc1OC)[C@@H]1[C@H](O)[C@@H](OC)C=C3CCN(C2)[C@H]31`, the Potency entry in experiment [1] and in experiment [2] was “inactive” each time.
For the molecule `CCCOC(c1cc2nccc(C(=O)O)c2[nH]1)c1ccccc1Cl` (stereo not drawn), the Potency entry in experiment [1] and in experiment [2] was “inactive” each time.
As for `CNS(=O)(=O)c1ccccc1Nc1nc(Nc2ccc(N3CCN(C)CC3)cc2OC)ncc1Cl`, the Potency result in experiment [1] and in experiment [2] was “inactive” throughout.
Take `CC1(C)CC[C@]23CO[C@@]4(CCC5[C@@]6(C)CC[C@H](O[C@@H]7OC[C@H](O[C@@H]8O[C@H](CO)[C@@H](O)[C@H](O)[C@H]8O)[C@H](O)[C@H]7O[C@@H]7O[C@H](CO)[C@@H](O[C@@H]8O[C@H](CO)[C@@H](O)[C@H](O)[C@H]8O)[C@H](O)[C@H]7O)[C@@](C)(CO)C6CC[C@@]5(C)[C@]4(C)C[C@H]2OC2OCC(O)C(O)C2O)C3C1` (stereo partly drawn): the activity change, negative = inhibition in experiment [1] was 15.7% [at 19.1 µM]. Further, the outcome in experiment [2] was “inactive [at 10.7 µM]”.
Take `CC(C)CC1OC(=O)C2CCCN2C(=O)CCNC(=O)C(Cc2ccccc2)NC(=O)C(C(C)C)N(C)C(=O)C(C(C)C)N(C)C1=O` (stereo not drawn) (cyclo([ξLac(3-iPr)][NMeV][NMeV]F[βAla]P); configuration not given here): the Potency result in experiment [1] and in experiment [2] was “inactive” throughout.
Turning to `OC[C@H]1O[C@@H](Oc2cc(O)c3c(c2)O[C@@H](c2ccc(O)cc2)[C@H](O)C3)[C@H](O)[C@@H](O)[C@@H]1O`, the Potency entry in experiment [1] and in experiment [2] was “inactive” each time.
`CC1OC2OC(=O)C3(C)CC4=C(CO)C5=C(CC(=O)C4(C)C(C1=O)C23)C(C)(C)OC(=O)C5` (stereo not drawn): the Potency entry in experiment [1] and in experiment [2] was “inactive” throughout.
Regarding `CC(CCC1(O)OC2CC3C4CCC5CC(O[C@@H]6O[C@H](CO)[C@@H](O)[C@H](O)[C@H]6O[C@@H]6O[C@@H](C)[C@H](O)[C@@H](O)[C@H]6O)C(O)CC5(C)C4CCC3(C)C2C1C)CO[C@@H]1O[C@H](CO)[C@@H](O)[C@H](O)[C@H]1O` (stereo partly drawn), the Potency entry in experiment [1] and in experiment [2] was “inactive” each time.
In the case of `CC(C)=CCC[C@](C)(O[C@@H]1O[C@H](CO[C@@H]2O[C@H](CO)[C@@H](O)[C@H](O)[C@H]2O)[C@@H](O)[C@H](O)[C@H]1O)C1CC[C@]2(C)[C@@H]1[C@H](O)CC1[C@@]3(C)CC[C@H](O[C@@H]4O[C@H](CO)[C@@H](O)[C@H](O)[C@H]4O[C@@H]4O[C@H](CO)[C@@H](O)[C@H](O)[C@H]4O)C(C)(C)[C@@H]3CC[C@]12C` (stereo partly drawn), the Potency result in experiment [1] and in experiment [2] was “inactive” in each case.
Turning to `COc1cc2occc2c(O[C@@H]2O[C@H](CO)[C@@H](O)[C@H](O)[C@H]2O)c1CCC(=O)O`, the Potency result in experiment [1] and in experiment [2] was “inactive” each time.
In the case of `Cn1cc(S(=O)(=O)c2ccc(Cl)cc2)c2cccc(N3CCNCC3)c21`, the Potency result in experiment [1] and in experiment [2] was “inactive” in each case.
In the case of `Cc1cccc(C)c1OCc1cc(C(=O)N2CCC(c3ccncc3)CC2)no1`, the Potency entry in experiment [1] and in experiment [2] was “inactive” throughout.
For the molecule `COC(=O)C1=CO[C@@H](O[C@@H]2O[C@H](CO)[C@@H](O)[C@H](O)[C@H]2O)[C@@H]2C(COC(C)=O)=C[C@H](O)[C@H]12`, the Potency entry in experiment [1] and in experiment [2] was “inactive” throughout.
`CCN1CCN(Cc2ccc(NC(=O)c3ccc(C)c(/C=C/c4cnc5[nH]ccc5c4OC)c3)cc2C(F)(F)F)CC1`: the Potency entry in experiment [1] and in experiment [2] was “inactive” each time.
`OCc1ccc(O[C@@H]2O[C@H](CO)[C@@H](O)[C@H](O)[C@H]2O)cc1`: the Potency result in experiment [1] and in experiment [2] was “inactive” in each case.
`NC(=O)c1csc(C2OC(CO)C(O)C2O)n1` (stereo not drawn): the Potency result in experiment [1] and in experiment [2] was “inactive” in each case.
On to `Cc1ccc(S(=O)(=O)n2ccc(-c3c(-c4ccc(Cl)cc4)noc3C)n2)cc1`, for which the Potency entry in experiment [1] and in experiment [2] was “inactive” each time.
Take `Cc1nc([C@](C)(O)CO)sc1-c1cnc(N)c(O[C@H](C)c2cc(F)ccc2-n2nccn2)c1`: the Potency entry in experiment [1] and in experiment [2] was “inactive” throughout.
As to `N#Cc1ccc(-c2cnc3[nH]cc(NC(=O)c4cccnc4)c3c2)cc1`, the Potency result in experiment [1] and in experiment [2] was “inactive” in each case.
Regarding `CCOC(=O)C(CCc1ccccc1)NC1CSC(c2cccs2)CN(CC(=O)O)C1=O` (stereo not drawn), the Potency result in experiment [1] and in experiment [2] was “inactive” each time.
`CC(=O)OC1C(O)C2C(C)C3=CC(=O)OC3(O)CC2C2(C)CCCC(C)(CO)C12` (stereo not drawn): the Potency entry in experiment [1] and in experiment [2] was “inactive” in each case.
